According to PubChem BioAssay (NCATS):
Records with an inconclusive call do not appear. Calls of active or inactive are those of the source. Calls follow the shape of the dose curve; as a rule, active = well fitted inhibition curve with a large enough effect; inconclusive = small, poorly fitted or top-dose-only effect; inactive = flat fitted curve, though single readings scatter.

Tests used:
Test in all cases: qHTS profiling for inhibitors of Plasmodium falciparum proliferation (AID 504749); also: nearly all actives have a fitted effect of over 60% in size
Details in all cases: P. falciparum in erythrocytes, SYBR Green DNA, 72 h; series mostly up to 28.7 µM
CP305 = tested on: CP305
How it was run: (§1)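 Quantitative HTS: compounds pinned into medium, infected erythrocytes added (0.3% parasitemia, 2.5% hematocrit), 72 h culture at 37 C under 5% CO2. Saponin/Triton lysis with SYBR Green I, overnight RT, then fluorescence read.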

CP315 = tested on: CP315
How it was run: as §1

CP325 = tested on: CP325
How it was run: as §1

CP329 = tested on: CP329
How it was run: as §1

CP335 = tested on: CP335
How it was run: as §1

DFO2036 = tested on: DFO2036
How it was run: as §1

DIV14 = tested on: DIV14
How it was run: as §1

DIV17 = tested on: DIV17
How it was run: as §1

DIV30 = tested on: DIV30
How it was run: as §1

Dd2 = tested on: Dd2
How it was run: as §1

ECU = tested on: ECU
How it was run: as §1

FAB9 = tested on: FAB9
How it was run: as §1

GB4 = tested on: GB4
How it was run: as §1

HB3 = tested on: HB3
How it was run: as §1

ICS = tested on: ICS
How it was run: as §1

JCK = tested on: JCK
How it was run: as §1

N140 = tested on: N140
How it was run: as §1

P93_24 = tested on: P93_24
How it was run: as §1

P94_40 = tested on: P94_40
How it was run: as §1

PAD = tested on: PAD
How it was run: as §1

Measured: Potency

CC(CNC(=O)c1cccnc1)NC(=O)c1cccnc1 (stereo not given)
inactive: all assays above

OCC(O)CO
inactive: all assays above

O=C(O)C1=C(CSc2nnnn2CS(=O)(=O)O)CS[C@@H]2[C@H](NC(=O)[C@H](O)c3ccccc3)C(=O)N12
inactive: all assays above

COc1ccc(/C=N/NC(=O)c2ccncc2)c(C(=O)O)c1OC
inactive: all assays above

CC/C=C\C/C=C\C/C=C\C/C=C\C/C=C\CCCC(=O)O
inactive: all assays above

Cc1cccc(Nc2ncccc2C(=O)O)c1C
inactive: all assays above

CCCCCCCCCCCCCCCCCC[N+](C)(C)CCC[Si](OC)(OC)OC
inactive: all assays above

CCc1ccc(S(=O)(=O)O)cc1
inactive: all assays above

CC(=O)Oc1cccc(C(=O)O)c1OC(C)=O
inactive: all assays above

N[C@H](CC(=O)O)C(=O)O
inactive: all assays above

CN1C(=O)OC(C)(C)C1=O
inactive: all assays above

Nc1ncnc2c1ncn2CCOCP(=O)(O)O
inactive: all assays above

c1ccc2ccccc2c1
inactive: all assays above

Cc1ncc(C[n+]2csc(CCOP(=O)(O)OP(=O)(O)O)c2C)c(N)n1
inactive: all assays above

O=C(O)COc1ccccc1/C=N/NC(=O)c1ccncc1
inactive: all assays above

CCN(CC)CCOc1ccc2nc(N(C)C)sc2c1
inactive: all assays above

NCC[C@H](O)C(=O)N[C@@H]1C[C@H](N)[C@@H](O[C@H]2O[C@H](CN)CC[C@H]2N)[C@H](O)[C@H]1O[C@H]1O[C@H](CO)[C@@H](O)[C@H](N)[C@H]1O
inactive: all assays above

OCC1(CO)COC(C(Cl)(Cl)Cl)OC1
inactive: all assays above

O=C(O)c1ccc(NC(=O)[C@H](Cc2ccc(O)cc2)NC(=O)c2ccccc2)cc1
inactive: all assays above

CC12CCC(C1)C(C)(C)C2=O (stereo not given)
inactive: all assays above

ClC(Cl)Cl
inactive: all assays above

Cc1ccc(S(=O)(=O)NCl)cc1
inactive: all assays above

FCOC(C(F)(F)F)C(F)(F)F
inactive: all assays above

N=C(N)n1cccn1
inactive: all assays above

O=P(O)(O)OC[C@H](O)CO
inactive: all assays above

O=[n+]1ccn([O-])c2ccccc21
inactive: all assays above

CC1C(=O)CC2C3(C)CCC2(C(C)C(=O)O)C(=O)C13 (stereo not given)
inactive: all assays above

CCCC(=O)O
inactive: all assays above

O=C1N=C2SCCN2C(=O)C1Cc1ccc(Cl)cc1 (stereo not given)
inactive: all assays above

Nc1nccs1
inactive: all assays above

CCCCC[C@H](O)/C=C/[C@@H]1[C@H]2C/C(=C/CCCC(=O)O)O[C@H]2C[C@H]1O
inactive: all assays above

O=S(=O)(O)CC(S)CS (stereo not given)
inactive: all assays above

O=C1c2ccccc2C(=O)C1c1ccc(F)cc1
inactive: all assays above

CCOC(C)OCC
inactive: all assays above

CCCCC
inactive: all assays above

CCCOC(=O)c1ccccc1O
inactive: all assays above

CCC(C)[C@@H](N)C(=O)O (stereo not given in full)
inactive: all assays above

CCCCCCCCCC(=O)NO
inactive: all assays above

CC(=O)NCCCS(=O)(=O)O
inactive: all assays above

CC1(C)S[C@@H]2[C@H](NC(=O)C3(N)CCCCC3)C(=O)N2[C@H]1C(=O)O
inactive: all assays above

CC(C)Cc1ccc([C@@H](C)C(=O)NS(C)(=O)=O)cc1
inactive: all assays above

O=C(O)COc1ccc(CCNS(=O)(=O)c2ccccc2)s1
inactive: all assays above

CCCCO
inactive: all assays above

O=C(CCCCCCCCCCCCC1CCCC1)Nc1ccc(S(=O)(=O)c2ccc(NC(=O)CCCCCCCCCCCCC3CCCC3)cc2)cc1
inactive: all assays above

CC(C)(C)c1ccc2c(S(=O)(=O)O)c(C(C)(C)C)ccc2c1
inactive: all assays above

O=C(O)/C=C/c1ccccc1
inactive: all assays above

O=C(O)/C=C/C(=O)Nc1ccc(S(=O)(=O)Nc2nccs2)cc1
inactive: all assays above

O=C1CCC(=O)N1CO
inactive: all assays above

CCCCC[C@H](O)/C=C/[C@H]1[C@H](O)CC(=O)[C@@H]1C/C=C\CCCC(=O)O
inactive: all assays above

NC(=O)[C@H]1O[C@@H](O)[C@H](O)[C@@H](O)[C@@H]1O
inactive: all assays above

c1ccc(-n2cnnn2)cc1
inactive: all assays above

CCOC(=O)c1cc(-c2ccccc2)nc2ccc(C)cc12
inactive: all assays above

Cc1cccc(C)c1NC(=O)NC1=CCCN1C
inactive: all assays above

C[Si](C)(C)O[Si](C)(C)C
inactive: all assays above

Cc1cc(=O)c(C(=O)N[C@@H](C(=O)N[C@@H]2C(=O)N3C(C(=O)O)=C(CSc4nnnn4C)CS[C@H]23)c2ccc(O)cc2)c[nH]1
inactive: all assays above

CC1(O)CCC(C(C)(C)O)CC1 (stereo not given)
inactive: all assays above

COc1cc2c(cc1OC)[C@@H](Cc1cc(OC)c(OC)c(OC)c1)[N+](C)(CCCOC(=O)CC/C=C/CCC(=O)OCCC[N+]1(C)CCc3cc(OC)c(OC)cc3[C@H]1Cc1cc(OC)c(OC)c(OC)c1)CC2 (stereo not given in full)
inactive: all assays above
